Assay results published in PubChem BioAssay AID540321 (Johns Hopkins Ion Channel Center, 2011).
The source made the active and inactive calls.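 How the source made its calls: active means Inhibition of the Kir2.1 potassium channel over 30% at some tested dose, plus a fitted dose response curve; inactive means no Kir2.1 inhibition at any dose, or no curve fitted.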

These molecules were tested against Inward rectifier potassium channel 2 (Mus musculus) (UniProt P35561) (assay: Kir2.1 channel inhibition, specificity check, SAR follow-up, selectivity assay for KCNK9 inhibitor project, cell-based, FluxOR thallium flux, CRC round 2 (AID 540321)). Conditions: Kir2.1-expressing cells; series mostly up to 30 µM; fluorescence ratio, lower = inhibition: at the top concentration.
Inward rectifier potassium channel 2 (Mus musculus), sequence (P35561 whole entry, looked up): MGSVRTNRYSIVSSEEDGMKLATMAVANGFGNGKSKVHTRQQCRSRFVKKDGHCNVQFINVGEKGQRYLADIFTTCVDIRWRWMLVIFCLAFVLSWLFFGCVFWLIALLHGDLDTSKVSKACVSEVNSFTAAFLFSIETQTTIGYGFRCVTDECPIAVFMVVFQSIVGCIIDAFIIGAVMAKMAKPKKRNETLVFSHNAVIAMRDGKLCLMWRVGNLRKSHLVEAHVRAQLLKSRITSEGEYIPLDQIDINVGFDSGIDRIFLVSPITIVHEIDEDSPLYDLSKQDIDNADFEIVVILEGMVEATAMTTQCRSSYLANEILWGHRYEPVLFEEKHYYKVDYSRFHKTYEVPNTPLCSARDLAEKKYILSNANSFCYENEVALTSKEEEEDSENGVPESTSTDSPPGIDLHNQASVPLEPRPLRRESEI

Row | SMILES | fluorescence ratio, lower = inhibition | outcome
1 | Cc1cccc(C(=O)Nc2cccc(NC(=O)c3ccc(C(C)(C)C)cc3)c2)c1 | 1.67 (inactive) | 
2 | Cc1cccc(C(=O)Nc2cccc(NC(=O)c3ccccc3C)c2)c1 | 1.81 (inactive) | 
3 | O=C(Nc1cccc(NC(=O)c2ccc(Cl)cc2)c1)c1ccccc1 | 1.31 (inactive) | 
4 | O=C(Nc1cccc(NC(=O)c2cccc(C(F)(F)F)c2)c1)c1ccccc1 | 1.41 (inactive) | 
5 | COc1ccccc1C(=O)Nc1cccc(NC(=O)c2ccccc2)c1 | 1.79 (inactive) | 
6 | CCOc1ccccc1NC(=O)c1cccc(NC(=O)c2ccccc2C)c1 | 1.36 (inactive) | 
7 | CCOc1ccccc1NC(=O)c1cccc(C(=O)NC2CCCC2)c1 | 1.88 (inactive) | 
8 | COc1cccc(-c2n[nH]c(=S)n2C(C)C2CC3CCC2C3)c1 (configuration not stated) | 1.64 (inactive) | 
9 | O=C(Nc1cccc(NC(=O)c2ccc(C(F)(F)F)cc2)c1)c1ccccc1 |  | inactive
10 | COc1ccccc1C(=O)Nc1cccc(NC(=O)c2cccc(C)c2)c1 | 1.71 (inactive) | 
11 | CCOc1ccccc1NC(=O)c1cccc(NC(=O)C2CCCCC2)c1 | 1.64 (inactive) | 
12 | O=C(Nc1cccc(NC(=O)c2ccc(F)cc2)c1)c1ccccc1 | 1.7 (inactive) | 
13 | CCOc1ccccc1NC(=O)c1cccc(NC(=O)C(C)(C)C)c1 | 1.83 (inactive) | 
14 | Cc1cccc(C(=O)Nc2cccc(NC(=O)c3ccccc3C(C)C)c2)c1 | 1.66 (inactive) | 
15 | CN(C)c1ccc(C(=O)Nc2cccc(NC(=O)c3ccccc3)c2)cc1 | 1.47 (inactive) | 
16 | O=C(Nc1cccc(NC(=O)c2cccs2)c1)c1ccccc1 | 1.67 (inactive) | 
17 | CC(c1ccco1)n1c(-c2ccoc2)n[nH]c1=S (configuration not stated) | 1.74 (inactive) | 
